The nature of assay [1]: NCI Yeast Anticancer Drug Screen. Data for the rad50 strain (AID 155).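 Also: 0% = growth of vehicle-only cultures of the same strain.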 To be noted: S. cerevisiae rad50 strain growth inhibition; at 50.0 µM; active compounds read high. The procedure, abridged:
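Inhibition values express reduced yeast growth in compound-treated cultures relative to vehicle-treated controls.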

Assay [2] in a line: NCI Yeast Anticancer Drug Screen. Data for the mec2-1 strain (AID 157). Particulars: S. cerevisiae mec2-1 strain, at 50.0 µM, active compounds read high. The procedure, abridged:
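Using mec2-1 yeast: add compound, measure growth, express inhibition versus vehicle-treated cultures.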

A short description of assay [3]: NCI Yeast Anticancer Drug Screen. Data for the mlh1 rad18 strain (AID 175). Particulars: S. cerevisiae mlh1 rad18 strain growth inhibition; at 50.0 µM; active compounds read high. The procedure, abridged: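 Steps: expose repair-defective yeast to compound; measure growth; express inhibition against vehicle-treated controls.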
Assay [4] can be described thus: NCI Yeast Anticancer Drug Screen. Data for the sgs1 mgt1 strain (AID 161).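 Also: 0% = growth of cultures given vehicle only.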 To be noted: S. cerevisiae sgs1 mgt1 strain, at 50.0 µM, active compounds read high. Put shortly: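 This yeast growth screen uses a strain with defined DNA-repair lesions; compound-treated growth is compared with vehicle-treated growth.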
Assay [5] can be described thus: NCI Yeast Anticancer Drug Screen. Data for the cln2 rad14 strain (AID 165).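 Also: 0% = growth equal to vehicle treated cultures.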 To be noted: S. cerevisiae cln2 rad14 strain, at 50.0 µM, active compounds read high. The procedure, abridged: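 Yeast strain cln2 rad14, bearing defects in cell cycle control and DNA repair, serves as the test system; values reflect growth inhibition compared with vehicle.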
Assay [6] is described as follows: NCI Yeast Anticancer Drug Screen. Data for the bub3 strain (AID 167). Particulars: S. cerevisiae bub3 mutant strain, at 50.0 µM, active compounds read high. Put shortly: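 Steps: expose the mutant yeast strain to compound; grow alongside vehicle-treated cultures; measure growth; express inhibition against the vehicle cultures.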

About 79,000 compounds went through this panel and 15% of them were active in at least one assay; those are over-represented in the sample as a whole. Values without a mark were called inactive. Calls of active or inactive are those of the source. Rule as the data show it: active = growth inhibition above about 70%; inactive = the rest.

On to `S=C(NNc1ccccc1)NC1CCCCC1`, for which the growth inhibition in assay [1] was 7.35%; in assay [2] it was -37.2%; in assay [3] it was -8.6%.
`N=C1N=C(N)CS1`: the growth inhibition in assay [1] is 2.6%; in assay [2], -10%; in assay [4] it was 3.8%; in assay [5], 12.4%; in assay [3], 3.85%.
On to `O=S(=O)(O)c1cc(O)c2c(O)cc(S(=O)(=O)O)cc2c1`, for which the growth inhibition in assay [1] was -0.75%; in assay [2], -20.1%; in assay [4], -21.2%; in assay [6], -8.1%; in assay [3] it was -4.7%.
The matching figures for `CC(=O)[C-](C(C)=O)c1ccccc1.CC(=O)[C-](C(C)=O)c1ccccc1.CC(=O)[C-](C(C)=O)c1ccccc1.[Cl-].[Zr+4]`: 27.4%, 28.8%, 0.35%, 14.8% and 1.65%.
Take `C=C1CCN(c2ccccc2)C1=O`: the growth inhibition is 5.3% in assay [1]; -2.6% in assay [2]; -5.15% in assay [4]; -5.05% in assay [6]; -4.55% in assay [3].
`Cc1ccc(F)cc1NC(=O)O/N=C(\Cl)C(C)C`: the growth inhibition in assay [1] is -17.9%; in assay [2], -31.9%; in assay [4], -5.7%; in assay [5], 3.85%; in assay [3] it was 55.6%.
Turning to `c1ccc(-c2cccc3ccccc23)cc1`, the growth inhibition was 32.6% in assay [1]; 6.7% in assay [2]; 2.65% in assay [4]; -11.2% in assay [6]; 16.4% in assay [3].
For the molecule `CN1C2CCC1CC(OC(=O)C(O)c1ccccc1)C2` (stereo not drawn), the growth inhibition in assay [1] is 9.3%; in assay [2], -3.75%; in assay [4], -27.9%; in assay [3] it was 7.45%.
On to `CCCCCCCCCC(=O)CC(=O)c1c(O)cc(O)cc1O`, for which the growth inhibition was 87.8% (active) in assay [1]; 91.3% (active) in assay [2]; 12.2% in assay [4]; 22.4% in assay [5]; 91.7% (active) in assay [3].
For `Cc1ccc(NC2=N/C(=C/c3ccccc3)C(Cl)=N2)cc1`, the growth inhibition is -10.1% in assay [1]; -30.6% in assay [2]; 16.9% in assay [4]; 10.9% in assay [5]; -51% in assay [3].
With `O=C(Cc1nc2ccc(C(=O)c3ccccc3)cc2[nH]c1=O)C(=O)Nc1ccccc1[N+](=O)[O-]`, the growth inhibition in assay [1] is 2.75%; in assay [2], -15.6%; in assay [4], 7.75%; in assay [5], 9.35%; in assay [3], 12.3%.
Consider `CC(C)N(C)c1ccc(N=Nc2cc(Cl)ccc2Cl)cc1`, for which the growth inhibition is -27.6% in assay [1], -36.8% in assay [2] and -24.4% in assay [3].
As for `Cc1ccc(Cl)cc1NCN1C(=O)c2ccccc2C1=O`, the growth inhibition in assay [1] was 1.35%; in assay [2], -2.4%; in assay [3] it was 11.1%.
Take `CCOC(=O)c1c(N)sc2c1CCN(Cc1ccccc1)C2`: the results for the growth inhibition in assay [1], in assay [2] and in assay [3] were 39.4%, 17.8% and 21.9%, respectively.
The matching figures for `C(=C/c1ccc(/C=C/c2ccccc2)cc1)/c1ccccc1`: -22.1%, -13.9% and -26.8%.
The matching figures for `CC(=O)CC1CCCC(CC(C)=O)N1C` (stereo not drawn): -9.3%, -19.2% and 0.2%.
With `C(=N\n1cnnc1)/c1ccc2c(c1)CCC2`, the values for the growth inhibition in assay [1], in assay [2] and in assay [3] were -21.6%, -34.5% and -20.4%, respectively.
For the molecule `Cc1ccc(S(=O)(=O)Nc2ccccc2C2Nc3ccccc3C(=O)O2)cc1` (stereo not drawn), the results for the growth inhibition in assay [1], in assay [2] and in assay [3] were -23.5%, -7.4% and -13.1%, respectively.
As to `COc1cccc(/C=C/C(=O)c2ccc(Cl)cc2)c1OC`, the growth inhibition in assay [1] was 27%; in assay [2], 30.1%; in assay [3] it was 16.2%.
In the case of `CC(=O)CC(=O)N1CCN(C(=O)CC(C)=O)CC1`, the growth inhibition in assay [1] is -16.9%; in assay [2], -16.8%; in assay [3], -23.3%.
Consider `CCOC(=O)NC(C)(C)CN(C(=O)OCC)C(C)(C)CO`, for which the growth inhibition was 3.5% in assay [1], -26.2% in assay [2] and 8.05% in assay [3].
On to `CC[n+]1c(C)n(Cc2ccc(C(=O)O)cc2)c2cc(F)ccc21`, for which the growth inhibition in assay [1] was -10.8%; in assay [2] it was -14.7%; in assay [3], 27.9%.
Regarding `C=CCNC(=O)C(O)C(O)C(=O)NCC=C` (stereo not drawn), the growth inhibition in assay [1] is -25.1%; in assay [2], -32.5%; in assay [3], -21.2%.
The matching figures for `Cc1nc2c(Cl)cc(Cl)c(Cl)c2s1`: 9.65%, 5.15% and 51.1%.
On to `CCOC(=O)c1sc(N)nc1-c1ccccc1`, for which the growth inhibition in assay [1] was 10.7%; in assay [2] it was 4%; in assay [3], 24.6%.
Take `O=[N+]([O-])c1cccc(C=Nc2cccc(C(F)(F)F)c2)c1`: the growth inhibition in assay [1] is 6.95%; in assay [2], 4.35%; in assay [3], -12.2%.
`O=C(O)/C=C\C(=O)Nc1ccccc1NC(=O)/C=C/C(=O)O`: the growth inhibition is 3.45% in assay [1], -26.1% in assay [2] and -16.2% in assay [3].
Consider `CCN(CC)c1cc(C(C)(C)C)cc(C(C)(C)C)c1`, for which the growth inhibition is 0.45% in assay [1], -21.5% in assay [2] and -11.1% in assay [3].

The record behind these values is PubChem BioAssay (NCI).
